# PubChem BioAssay (NCATS)
# Values joined by “and” are separate entries in the source; they are usually repeats but may differ in a detail not shown here. Identical values can stand only once. Results filed as inconclusive are left out. Entries that show only a call come without a potency. The source holds several records for some structures; these can differ, active in one and inactive in another. Active and inactive are the calls of the source. Calls follow the shape of the dose curve; as a rule, active = well fitted curve in the direction sought with a large enough effect; inconclusive = small, poorly fitted or top-dose-only effect, or another doubt; inactive = no such curve, though single readings can be large; an effect the other way counts as inactive or inconclusive.
# Columns and labels:
# [1] = Quantitative high throughput screen for delayed death inhibitors of the malarial parasite plastid, 48 hour incubation (AID 488752); also: nearly all actives have a fitted effect of over 65% in size; also: potency is read from the fitted curve at half-maximal effect
# Method in brief: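 Cultures: infected erythrocytes at final 2% hematocrit and 0.1% parasitemia in Albumax-supplemented RPMI. Parasites express integrated firefly luciferase. Incubation with compound lasts 48 h before luminescent detection of remaining reporter activity.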
# [2] = target: Thioredoxin reductase 1, cytoplasmic (Rattus norvegicus) (UniProt O89049); assay: qHTS Assay for Substrates of Mammalian Selenoprotein Thioredoxin Reductase 1 (TrxR1) (AID 488772);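 also: series mostly up to about 57 µM; a drop in NADPH fluorescence below the no-compound background marks a TrxR1 substrate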
# Method in brief: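 In this dual-purpose format, potential substrates are identified from the first fluorescence read after selenite addition, not from the 8-minute delta. Rat enzyme is preincubated with NADPH and then with compound at ~22 deg C.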
# [3] = target: Flap endonuclease 1 (Homo sapiens) (UniProt P39748); assay: qHTS Validation Assay for the Inhibitors of Human Flap endonuclease 1 (FEN1) (AID 488816); also: potency is read from the fitted curve at half-maximal effect
# Method in brief: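 qHTS format: compounds and 10 nM FEN1 incubated 15 min at room temperature before adding 50 nM substrate. Cleavage followed by reads at 0 and 15 min; normalized data fitted to a four-parameter Hill curve.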
# [4] = target: M-phase phosphoprotein 8 (Homo sapiens) (UniProt Q99549); assay: qHTS Validation Assay for Inhibitors for MPP8 Chromodomain Interactions with Methylated Histone Tails (AID 488949); also: nearly all actives have a fitted effect of over 55% in size; also: potency is read from the fitted curve at half-maximal effect
# Method in brief: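 MPP8 (50 nM) was preincubated with biotinylated H3(1-18)K9me3 peptide (50 nM) in PBS pH 7.4, 0.01% Tween-20 for 30 min at room temperature, then with compounds for 30 min; binding was detected by AlphaScreen.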
# [5] = target: Chromobox protein homolog 1 (Homo sapiens) (UniProt P83916); assay: qHTS Validation Assay for Inhibitors of HP1-beta Chromodomain Interactions with Methylated Histone Tails (AID 488953); also: nearly all actives have a fitted effect of over 50% in size; also: potency is read from the fitted curve at half-maximal effect
# Method in brief: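 Compounds pinned into a preassembled complex of HP1-beta and trimethyl-K9 histone H3(1-18) biotin peptide (50 nM each; PBS pH 7.4, 0.01% Tween-20). After 30 min, bead-based AlphaScreen detection followed.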
# [6] = target: Methanococcus maripaludis chaperonin (MmCpn) (UniProt Q6LX38); assay: High-Throughput Screening for Modulators of Cytosolic Chaperonin Activity: MmCpn Primary Screen (AID 488978);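 also: 50 nM MmCpn enzyme hydrolysing 30 µM ATP at 37 °C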
# Method in brief: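 MmCpn (50 nM final) was preincubated with compound 5 min at RT, then 30 uM ATP (final) was added and the reaction ran 10 min at 37C. ADP produced was detected by Transcreener HTRF (ex 320 nm; em 590/665 nm).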
# [7] = target: Transient receptor potential cation channel subfamily V member 1 (Homo sapiens) (UniProt Q8NER1); assay: HTS Assay for Compounds that Act as Enhancers of the Vanilloid Receptor 1 (AID 488979)
# Method in brief: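 Calcium influx kinetics via Fluo-8 (480/520 nm) in TRPV1-expressing cells, 2000/well cultured overnight at 35.5C. Compound-alone read 3 min (agonist phase), followed by EC20 capsaicin challenge for 2 min (enhancer phase).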
# [8] = target: Thyrotropin receptor (Homo sapiens) (UniProt P16473); assay: qHTS Assay for Antagonists of the Thyroid Stimulating Hormone Receptor (AID 488980); also: series mostly up to about 58 µM
# Method in brief: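 HEK293 cells transfected with human TSHR, suspended in HEPES-buffered HBSS with 70 uM RO 20-1724, were treated with compounds plus TSH at EC80 (4 nM final). cAMP was measured by competitive HTRF (cryptate anti-cAMP antibody, cAMP-d2 acceptor).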
# [9] = target: D(1A) dopamine receptor (Homo sapiens) (UniProt P21728); assay: HTS Assay for Allosteric Agonists of the Human D1 Dopamine Receptor: Primary Screen for Agonists (AID 488981); also: potency is read from the fitted curve at half-maximal effect
# Method in brief: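 Calcium flux in an inducible, force-coupled HEK293 Trex D1 line (overnight at 30 C): agonist mode is the 180 s kinetic read after compound; potentiator mode is the following 180 s read after dopamine at EC20.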
# [10] = target: Thioredoxin reductase 1, cytoplasmic (Rattus norvegicus) (UniProt O89049); assay: qHTS Assay for Inhibitors of Mammalian Selenoprotein Thioredoxin Reductase 1 (TrxR1) (AID 488773); conditions: Potency: inhibition; also: nearly all actives have a fitted effect of over 40% in size; also: potency is read from the fitted curve at half-maximal effect
# Method in brief: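 Inhibition is scored from the loss of NADPH fluorescence between first and last reads of an 8-min kinetic run. Selenite (400 uM) was the substrate, added after 15 min compound preincubation at room temperature.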
# D(1A) dopamine receptor (Homo sapiens), sequence (P21728 whole entry, looked up): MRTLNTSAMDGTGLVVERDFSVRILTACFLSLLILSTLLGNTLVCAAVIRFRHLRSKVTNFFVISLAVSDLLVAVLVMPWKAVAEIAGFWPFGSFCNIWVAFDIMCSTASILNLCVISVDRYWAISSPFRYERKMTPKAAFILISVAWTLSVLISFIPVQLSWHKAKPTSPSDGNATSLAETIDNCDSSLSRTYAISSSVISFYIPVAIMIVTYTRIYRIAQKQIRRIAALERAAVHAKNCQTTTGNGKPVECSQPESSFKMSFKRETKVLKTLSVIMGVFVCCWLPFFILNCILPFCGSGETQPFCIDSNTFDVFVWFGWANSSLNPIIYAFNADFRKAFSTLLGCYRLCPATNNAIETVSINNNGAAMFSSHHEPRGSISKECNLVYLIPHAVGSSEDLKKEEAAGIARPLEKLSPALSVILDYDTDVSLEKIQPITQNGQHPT
# Thyrotropin receptor (Homo sapiens), sequence (P16473 whole entry, looked up): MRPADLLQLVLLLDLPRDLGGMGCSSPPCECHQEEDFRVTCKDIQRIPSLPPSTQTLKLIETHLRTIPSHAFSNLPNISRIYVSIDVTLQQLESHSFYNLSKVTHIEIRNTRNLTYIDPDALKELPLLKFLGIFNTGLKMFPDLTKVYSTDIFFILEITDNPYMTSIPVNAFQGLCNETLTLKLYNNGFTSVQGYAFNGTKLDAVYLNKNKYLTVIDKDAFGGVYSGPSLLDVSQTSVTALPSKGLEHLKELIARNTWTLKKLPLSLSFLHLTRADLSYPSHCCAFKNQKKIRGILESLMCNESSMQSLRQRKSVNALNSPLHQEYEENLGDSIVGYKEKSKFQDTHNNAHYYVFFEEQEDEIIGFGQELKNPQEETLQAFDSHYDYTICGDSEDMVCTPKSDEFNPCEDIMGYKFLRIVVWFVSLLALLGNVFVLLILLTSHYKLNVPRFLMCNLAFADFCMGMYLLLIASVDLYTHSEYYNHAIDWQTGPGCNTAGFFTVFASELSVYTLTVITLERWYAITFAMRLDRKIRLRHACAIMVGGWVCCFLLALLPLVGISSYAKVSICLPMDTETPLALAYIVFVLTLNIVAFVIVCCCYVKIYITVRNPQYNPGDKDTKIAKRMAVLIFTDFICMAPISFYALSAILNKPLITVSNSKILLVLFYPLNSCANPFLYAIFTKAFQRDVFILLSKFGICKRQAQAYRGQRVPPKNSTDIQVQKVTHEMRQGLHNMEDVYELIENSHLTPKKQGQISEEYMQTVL
# Thioredoxin reductase 1, cytoplasmic (Rattus norvegicus), sequence (O89049 whole entry, looked up): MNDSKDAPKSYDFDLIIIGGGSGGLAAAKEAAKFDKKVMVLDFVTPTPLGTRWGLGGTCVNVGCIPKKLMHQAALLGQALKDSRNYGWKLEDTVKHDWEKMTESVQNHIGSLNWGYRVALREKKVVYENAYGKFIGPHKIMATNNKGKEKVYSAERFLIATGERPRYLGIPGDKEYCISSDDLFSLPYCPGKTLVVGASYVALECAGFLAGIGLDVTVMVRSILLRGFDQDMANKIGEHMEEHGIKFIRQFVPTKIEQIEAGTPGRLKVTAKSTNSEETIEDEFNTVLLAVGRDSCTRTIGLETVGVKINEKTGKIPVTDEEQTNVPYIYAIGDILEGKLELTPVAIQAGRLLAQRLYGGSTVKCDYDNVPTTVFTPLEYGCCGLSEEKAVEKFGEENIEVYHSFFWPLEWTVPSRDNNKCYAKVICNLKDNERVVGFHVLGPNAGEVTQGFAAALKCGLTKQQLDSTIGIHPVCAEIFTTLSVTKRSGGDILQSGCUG
# Flap endonuclease 1 (Homo sapiens), sequence (P39748 whole entry, looked up): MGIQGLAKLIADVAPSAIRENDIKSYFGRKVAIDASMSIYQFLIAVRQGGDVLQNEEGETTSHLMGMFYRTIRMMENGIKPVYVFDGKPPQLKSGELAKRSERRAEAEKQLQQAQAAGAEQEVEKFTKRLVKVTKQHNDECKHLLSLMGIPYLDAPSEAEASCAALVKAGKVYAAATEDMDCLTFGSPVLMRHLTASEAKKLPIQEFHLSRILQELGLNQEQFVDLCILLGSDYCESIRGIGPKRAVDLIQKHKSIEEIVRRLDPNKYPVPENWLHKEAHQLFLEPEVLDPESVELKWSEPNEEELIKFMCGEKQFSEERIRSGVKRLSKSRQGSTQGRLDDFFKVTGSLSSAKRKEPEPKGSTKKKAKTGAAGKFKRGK
# Methanococcus maripaludis chaperonin (MmCpn), sequence (Q6LX38 1-543): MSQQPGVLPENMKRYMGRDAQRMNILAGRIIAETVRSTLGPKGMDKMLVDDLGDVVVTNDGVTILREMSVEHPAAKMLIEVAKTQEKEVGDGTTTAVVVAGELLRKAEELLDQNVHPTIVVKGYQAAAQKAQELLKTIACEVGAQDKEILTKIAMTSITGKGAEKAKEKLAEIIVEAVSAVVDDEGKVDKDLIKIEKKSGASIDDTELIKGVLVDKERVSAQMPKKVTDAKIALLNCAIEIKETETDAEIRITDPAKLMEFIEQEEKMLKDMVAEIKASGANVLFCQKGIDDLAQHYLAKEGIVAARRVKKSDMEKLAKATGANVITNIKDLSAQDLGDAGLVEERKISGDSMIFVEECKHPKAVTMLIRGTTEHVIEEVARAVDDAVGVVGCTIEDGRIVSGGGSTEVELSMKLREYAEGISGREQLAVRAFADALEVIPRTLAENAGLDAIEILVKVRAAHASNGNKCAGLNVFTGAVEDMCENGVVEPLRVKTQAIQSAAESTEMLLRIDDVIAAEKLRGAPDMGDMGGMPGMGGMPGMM
# Chromobox protein homolog 1 (Homo sapiens), sequence (P83916 whole entry, looked up): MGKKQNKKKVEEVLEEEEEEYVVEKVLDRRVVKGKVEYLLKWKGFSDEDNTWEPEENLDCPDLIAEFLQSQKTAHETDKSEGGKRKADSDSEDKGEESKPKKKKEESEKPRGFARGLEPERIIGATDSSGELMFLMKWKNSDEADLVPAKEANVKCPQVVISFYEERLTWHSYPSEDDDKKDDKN
# Transient receptor potential cation channel subfamily V member 1 (Homo sapiens), sequence (Q8NER1 whole entry, looked up): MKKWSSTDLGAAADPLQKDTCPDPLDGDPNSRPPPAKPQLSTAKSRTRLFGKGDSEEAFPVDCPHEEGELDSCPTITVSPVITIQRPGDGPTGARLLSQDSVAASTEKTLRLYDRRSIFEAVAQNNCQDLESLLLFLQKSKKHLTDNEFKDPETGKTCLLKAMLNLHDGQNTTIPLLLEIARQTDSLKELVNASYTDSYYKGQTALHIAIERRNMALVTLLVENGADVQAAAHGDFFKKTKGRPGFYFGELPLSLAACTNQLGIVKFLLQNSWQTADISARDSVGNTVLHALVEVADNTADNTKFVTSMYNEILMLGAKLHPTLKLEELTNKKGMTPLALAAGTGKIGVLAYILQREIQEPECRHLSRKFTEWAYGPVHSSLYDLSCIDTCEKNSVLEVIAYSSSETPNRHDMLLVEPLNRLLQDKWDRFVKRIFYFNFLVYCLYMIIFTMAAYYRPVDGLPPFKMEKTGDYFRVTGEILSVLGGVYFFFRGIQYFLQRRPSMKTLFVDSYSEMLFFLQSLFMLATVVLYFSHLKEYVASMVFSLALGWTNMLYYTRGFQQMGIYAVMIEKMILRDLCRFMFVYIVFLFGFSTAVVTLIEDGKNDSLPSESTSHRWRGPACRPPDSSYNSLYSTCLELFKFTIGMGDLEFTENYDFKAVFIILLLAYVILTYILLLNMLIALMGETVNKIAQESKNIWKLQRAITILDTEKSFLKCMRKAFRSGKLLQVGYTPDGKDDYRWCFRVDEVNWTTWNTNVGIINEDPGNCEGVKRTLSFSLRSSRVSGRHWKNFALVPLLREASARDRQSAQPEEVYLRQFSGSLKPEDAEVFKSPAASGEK
# M-phase phosphoprotein 8 (Homo sapiens), sequence (Q99549 whole entry, looked up): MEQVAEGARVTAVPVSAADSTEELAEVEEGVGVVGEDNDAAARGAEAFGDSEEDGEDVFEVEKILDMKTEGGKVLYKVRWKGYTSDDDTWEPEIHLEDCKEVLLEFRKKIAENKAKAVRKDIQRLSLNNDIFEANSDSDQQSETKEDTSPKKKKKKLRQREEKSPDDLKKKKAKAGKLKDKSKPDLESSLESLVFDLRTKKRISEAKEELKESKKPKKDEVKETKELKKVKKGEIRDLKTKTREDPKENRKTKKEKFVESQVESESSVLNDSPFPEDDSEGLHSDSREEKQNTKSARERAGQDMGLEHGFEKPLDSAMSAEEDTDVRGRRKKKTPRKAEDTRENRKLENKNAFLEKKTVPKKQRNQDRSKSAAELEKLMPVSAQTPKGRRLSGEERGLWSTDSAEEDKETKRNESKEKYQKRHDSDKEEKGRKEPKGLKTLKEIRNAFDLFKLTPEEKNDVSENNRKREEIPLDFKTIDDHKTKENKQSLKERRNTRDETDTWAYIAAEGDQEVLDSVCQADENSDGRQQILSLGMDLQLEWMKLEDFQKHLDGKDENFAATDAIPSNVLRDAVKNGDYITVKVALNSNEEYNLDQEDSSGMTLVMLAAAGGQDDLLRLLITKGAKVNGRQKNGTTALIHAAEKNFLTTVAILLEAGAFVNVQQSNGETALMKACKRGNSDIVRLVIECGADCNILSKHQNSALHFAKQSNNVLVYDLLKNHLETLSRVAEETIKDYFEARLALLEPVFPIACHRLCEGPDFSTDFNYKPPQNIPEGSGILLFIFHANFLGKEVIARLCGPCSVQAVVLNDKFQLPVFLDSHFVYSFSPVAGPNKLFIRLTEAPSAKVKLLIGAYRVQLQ
Compound,Potency [1],Potency [2],Potency [3],Potency [4],Potency [5],outcome [6],outcome [7],outcome [8],Potency [9],Potency [10]
O=Nc1ccc2oc(=O)ccc2c1,inactive,inactive,inactive,39.8 µM (active),39.8 µM (active),inactive,inactive,inactive,inactive,–
Brc1c(Br)c(Br)c2n[nH]nc2c1Br,inactive,inactive,–,–,–,inactive,inactive,inactive,–,inactive
Fc1ccc(C(OCCCc2cnc[nH]2)c2ccc(F)cc2)cc1,6.57 µM (active),–,–,50.1 µM (active),39.8 µM (active),inactive,inactive,inactive,inactive,inactive
COC1=C(OC)C(=O)c2ccccc2C1=O,inactive,–,inactive,inactive,inactive,inactive,inactive,inactive,inactive,inactive
O=C1NC(O)=NC1(c1ccccc1)c1ccccc1,inactive,–,inactive,inactive,inactive,inactive,inactive,inactive,–,inactive
Cc1ccc(C(=O)O[C@H](C(=O)O)[C@@H](OC(=O)c2ccc(C)cc2)C(=O)O)cc1 (tested in a mixture with another compound),inactive,inactive,–,inactive,inactive,–,inactive,–,inactive,inactive
O=C(Nc1cccc(C(=O)Nc2ccc(S(=O)(=O)O)c3cc(S(=O)(=O)O)cc(S(=O)(=O)O)c23)c1)Nc1cccc(C(=O)Nc2ccc(S(=O)(=O)O)c3cc(S(=O)(=O)O)cc(S(=O)(=O)O)c23)c1,inactive,inactive,1.89 µM (active),31.6 µM (active) and 9.47 µM (active),20 µM (active),inactive,inactive,inactive,inactive,–
CN(C)c1nc2c(Br)c(Br)c(Br)c(Br)c2[nH]1,inactive,inactive,inactive,inactive,inactive,inactive,inactive,inactive,inactive,–
CN1[C@@H](CC(=O)c2ccccc2)CCC[C@H]1C[C@H](O)c1ccccc1,inactive,inactive,–,–,inactive,inactive,inactive,inactive,inactive,inactive
Cc1ccc(O)c(N=Nc2ccccc2)n1,inactive,inactive,inactive,39.8 µM (active) and inactive,44.7 µM (active),inactive,inactive,inactive,inactive,–
CC1CN(S(=O)(=O)c2cccc3cnccc23)CCN1 (stereo unspecified),inactive,–,inactive,inactive,–,inactive,inactive,inactive,inactive,inactive
NCCCCC(=O)O,inactive,inactive,–,inactive,inactive,–,inactive,inactive,inactive,inactive
CN(C)C(N)=NCCC[C@H](N)C(=O)O,inactive,–,inactive,inactive,inactive,inactive,inactive,inactive,–,inactive
C=C[C@@H]1CN2CC[C@@H]1C[C@H]2[C@H](O)c1ccnc2ccc(OC)cc12,0.0928 µM (active),inactive,–,–,inactive,inactive,–,–,inactive,–
C#CCN1C(C)=C(C(=O)OC)C(c2cccc([N+](=O)[O-])c2)C(C(=O)OCC)=C1C (stereo unspecified),11.7 µM (active),–,inactive,inactive,–,inactive,inactive,inactive,inactive,inactive
Oc1ccc(C2CNCc3sccc32)cc1O (stereo unspecified),inactive,inactive,–,inactive,inactive,–,inactive,inactive,–,–
CN1CCC[C@H]1c1cccnc1,inactive,inactive,–,inactive,–,inactive,inactive,–,inactive,inactive
CCCCC/C=C\CC(O)/C=C/c1cccc(CC(O)CCCCO)n1 (stereo unspecified),inactive,inactive,inactive,inactive,0.0075 µM (active),inactive,inactive,inactive,–,–
CN(C)CCC(c1ccc(Cl)cc1)c1ccccn1 (stereo unspecified),inactive,–,–,inactive,inactive,inactive,inactive,inactive,inactive,inactive
O=C(O)c1cc(=O)c2c(Cl)cc(Cl)cc2[nH]1,inactive,inactive,inactive,inactive,inactive,inactive,inactive,inactive,inactive,–
CC(=O)N[C@H](C(=O)O)C(C)(C)SN=O,inactive,–,inactive,inactive,inactive,inactive,inactive,inactive,–,inactive
CC12C(=O)OC(=O)C1(C)C1CCC2O1 (stereo unspecified),4.15 µM (active),–,–,inactive,inactive,inactive,inactive,–,inactive,inactive
NCCCS(=O)(=O)O,inactive,inactive,–,inactive,inactive,–,inactive,inactive,inactive,–
CCCCCCCCCCCCCCCC(=O)NCC(COP(=O)([O-])OCC[N+](C)(C)C)OCC (stereo unspecified),inactive,inactive,–,inactive,inactive,–,–,inactive,12.6 µM (active),inactive
CCCCN1CCC(n2c(=O)[nH]c3ccccc32)CC1,inactive,–,inactive,inactive,–,inactive,inactive,inactive,inactive,inactive
NC(=O)C(=O)O,inactive,–,inactive,inactive,inactive,inactive,inactive,inactive,inactive,inactive
O=C(O)CC1CCCc2ccccc2C1O (stereo unspecified),inactive,–,inactive,inactive,–,inactive,inactive,inactive,inactive,inactive

Compound,Potency [1],Potency [2],Potency [3],Potency [4],Potency [5],outcome [6],outcome [7],outcome [8],Potency [9],Potency [10]
CCCN(CC1CC1)c1nc(C)nc(Nc2c(Cl)cc(Cl)cc2Cl)c1Cl,2.62 µM (active),–,–,inactive,inactive,–,inactive,inactive,inactive,inactive
c1cnc2c(c1)ccc1cccnc12,2.94 µM (active),inactive,–,inactive,inactive,–,inactive,inactive,inactive,inactive
c1ccc(-c2ccccn2)nc1,inactive,–,inactive,inactive,inactive,inactive,inactive,inactive,–,inactive
N=C(N)SCCc1ccc(CCSC(=N)N)cc1,inactive,–,inactive,inactive,inactive,inactive,inactive,inactive,–,inactive
N#C/C(=C\c1ccc(O)c(O)c1)C(=O)c1ccc(O)c(O)c1,inactive,inactive,0.752 µM (active),1.41 µM (active) and 2.99 µM (active),0.501 µM (active),inactive,inactive,inactive,–,–
CSc1nc(N)c2ncn([C@@H]3O[C@H](COP(=O)(O)OP(=O)(O)OP(=O)(O)O)[C@@H](O)[C@H]3O)c2n1,–,inactive,inactive,inactive,inactive,inactive,–,–,1.58 µM (active),inactive
CC[C@@H](C)[C@H]1O[C@]2(CC[C@@H]1C)C[C@@H]1C[C@@H](C/C=C(\C)[C@@H](O[C@H]3C[C@H](OC)[C@@H](O[C@H]4C[C@H](OC)[C@@H](O)[C@H](C)O4)[C@H](C)O3)[C@@H](C)/C=C/C=C3\CO[C@@H]4[C@H](O)C(C)=C[C@@H](C(=O)O1)[C@]34O)O2,1.65 µM (active),–,–,–,–,–,–,inactive,–,–
Nc1nc(Cl)nc2c1ncn2[C@@H]1O[C@H](COP(=O)(O)OP(=O)(O)OP(=O)(O)O)[C@@H](O)[C@H]1O,–,inactive,inactive,inactive,inactive,inactive,–,–,0.891 µM (active),inactive
Nc1nc(Cl)nc2c1ncn2[C@@H]1O[C@H](CO)[C@@H](O)[C@H]1O,–,inactive,inactive,inactive,inactive,inactive,–,–,inactive,inactive
CN[C@H](CC(C)C)C(=O)N[C@H]1C(=O)N[C@@H](CC(N)=O)C(=O)N[C@H]2C(=O)N[C@H]3C(=O)N[C@H](C(=O)N[C@H](C(=O)O)c4cc(O)cc(O)c4-c4cc3ccc4O)[C@H](O)c3ccc(c(Cl)c3)Oc3cc2cc(c3O[C@@H]2O[C@H](CO)[C@@H](O)[C@H](O)[C@H]2O[C@H]2C[C@](C)(N)[C@H](O)[C@H](C)O2)Oc2ccc(cc2Cl)[C@H]1O,inactive,–,–,inactive,–,–,inactive,inactive,–,–
C=C/C(C)=C/[C@@]1(C)SC(=O)C(C)=C1O,inactive,–,–,50.1 µM (active),–,–,inactive,inactive,–,–
OC[C@H]1O[C@@H](n2cnc3c(NC4CCCC4)ncnc32)[C@H](O)[C@@H]1O,–,inactive,inactive,inactive,inactive,inactive,–,–,–,inactive
C[C@@H](CN1CCC(Cc2ccccc2)CC1)[C@@H](O)c1ccc(O)cc1,–,inactive,inactive,inactive,inactive,inactive,inactive,inactive,inactive,inactive
CCNC(=O)[C@H]1O[C@@H](n2cnc3c(N)nc(NCCc4ccc(CCC(=O)O)cc4)nc32)[C@H](O)[C@@H]1O,–,inactive,inactive,inactive,inactive,inactive,–,–,–,inactive
CCN1/C(=C/C(C)=O)Sc2ccc(OC)cc21,inactive,–,–,inactive,–,inactive,inactive,inactive,inactive,inactive
CN1CCc2cc(O)c(O)cc2C(c2ccccc2)C1 (stereo unspecified),–,inactive,inactive,inactive,inactive,inactive,inactive,inactive,inactive,inactive
CC(C)(C)c1ccc(S(=O)(=O)/C=C/C#N)cc1,–,inactive,inactive,20 µM (active) and inactive,44.7 µM (active),inactive,–,inactive,–,0.377 µM (active)
Cc1ccc(S(=O)(=O)/C=C/C#N)cc1,–,inactive,inactive,inactive,39.8 µM (active),inactive,–,–,–,0.238 µM (active)
C#C[C@]1(O)CC[C@H]2[C@@H]3CCC4=Cc5oncc5CC4(C)[C@H]3CCC21C (stereo partly specified),–,inactive,inactive,inactive,inactive,–,–,–,–,inactive
OCC1O[C@H]([S-])[C@H](O)[C@@H](O)[C@@H]1O.[Au+] (stereo partly specified),–,inactive,1.5 µM (active),1.5 µM (active),2 µM (active),inactive,–,–,inactive,0.0752 µM (active)
Cc1cc2c(cc1Cl)N(C(=O)Nc1ccc(Oc3cccnc3C)nc1)CC2,–,inactive,inactive,inactive,44.7 µM (active),inactive,–,–,–,inactive
O=C(O)CNC(=O)C(CS)Cc1ccccc1 (stereo unspecified),inactive,–,–,–,inactive,–,inactive,inactive,inactive,inactive
O=S(=O)(c1cccc2c(I)cccc12)N1CCCNCC1,inactive,–,inactive,inactive,–,inactive,–,inactive,14.1 µM (active),–
O=C1NC(=O)/C(=C/c2ccc3nccnc3c2)S1,–,inactive,inactive,inactive,inactive,inactive,–,–,inactive,inactive
CC(=O)/C=C1\C(=O)N(C)c2ccccc21,–,inactive,inactive,inactive,0.0532 µM (active),inactive,–,–,inactive,29.9 µM (active)
CN1CC(=O)N/C1=N/C(=O)Nc1cccc(Cl)c1,–,inactive,inactive,inactive,inactive,inactive,–,–,inactive,inactive
CO/N=C(\C(=O)N[C@@H]1C(=O)N2C(C(=O)O)=C(COC(C)=O)CS[C@H]12)c1csc(N)n1 (stereo in doubt),inactive,–,–,56.2 µM (active),–,–,inactive,inactive,–,–
